The source of these data is PubChem BioAssay (EPA / NIEHS).

In general, AC50 refers to the midpoint of the concentration-response curve, whichever way the signal moves.

Records with an inconclusive call do not appear. Activity calls are given as the source filed them. Rule for the calls: active = hit-call score of the fitted dose curve at least 0.9, where 1 is the maximum; inconclusive = response in the unintended direction; inactive = score below 0.9.

The first assay is described as follows: Tanguay_ZF_120hpf_YSE_legacy: (Legacy) Oregon State University Tanguay Lab 120 Hour Post-fertilization zebrafish Assay for Yolk Sac Edema (AID 2283634).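 For AC50: actives raise the incidence of yolk sac edema above the DMSO baseline.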 Put shortly: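 Dechorionated Tropical 5D wild-type zebrafish embryos were exposed statically, one per well, from 6 to 120 hpf at 28C in 0.64% DMSO. Yolk sac edema was scored present/absent by brightfield at 120 hpf, and dead embryos were excluded.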
In the case of `CCCCN1C(=O)[C@@H]([C@H](O)C2CCCCC2)NC(=O)C12CCN(Cc1ccc(Oc3ccc(C(=O)O)cc3)cc1)CC2`, the outcome was inactive.
The same measure, in the same setting: for `OCC(CO)(CO)CO` the value was “inactive”.
Regarding `c1ccc(C(O[C@@H]2CCCN(CCc3ccc4c(c3)OCO4)C2)c2ccccc2)cc1`, the AC50 is 24.7 µM (active).
`Cn1c(=O)c2[nH]cnc2n(C)c1=O`: the outcome was inactive.
Consider `CC(C)c1nnc2ccc(-c3ocnc3-c3cc(F)ccc3F)cn12`, for which the call was inactive.
For the compound `O=C(O)c1cccc(C[C@@H]2COc3ccc(OCc4nc5cc(F)ccc5s4)cc3[C@@H]2O)c1`, the AC50 is 5.39 µM (active).
`C[C@]12C=CC(=O)C=C1CC[C@H]1[C@@H]3C[C@@H](O)[C@](O)(C(=O)CO)[C@@]3(C)C[C@H](O)[C@@]12F`: the compound was called inactive.
The same measure, in the same setting: the value for `CCCCC(CC)C(=O)OCCOCCOCCOC(=O)C(CC)CCCC` (centres undefined) was “inactive”.
Still for that read-out and setting: the value for `C=CN1CCCC1=O` was “inactive”.
On the same count and under the same terms, for `CC(=O)c1ccccc1` the value was “inactive”.
For `OC(Cn1cncn1)(Cn1cncn1)c1ccc(F)cc1F`, the call was inactive.
Same read-out and setting: for `CCCCOC(=O)c1ccccc1` the value was “inactive”.
Same read-out and setting: the value for `c1ccc2cc3ccccc3cc2c1` was “inactive”; that for `CCc1cccc(CC)c1N` was “inactive”.
In the case of `CCN(CC)C(=S)SSC(=S)N(CC)CC`, the AC50 is 0.425 µM (active).
For the compound `CCCCCCCCCCCCCCO`, the compound was classed as inactive.
On to `CCCc1ccccc1`, for which the compound was called inactive.
Regarding `CCc1ccc(O)c(C(C)(C)C)c1`, the call was inactive.
Same read-out and setting: the value for `O=C(O)c1ccc2c(c1)nc(C(=O)NC1CCN(C3CC3)CC1)n2Cc1cc(-c2ccc(Cl)s2)on1` was “inactive”; that for `NNC(=O)c1ccncc1` was “inactive”.
Still for that read-out and setting: the value for `C=CCc1cc(S(=O)(=O)c2ccc(O)c(CC=C)c2)ccc1O` was “inactive”.
As for `CCCCCCCCCC`, the call was inactive.
Take `NC(=O)NN=Cc1ccc([N+](=O)[O-])o1`: the result was inactive.
As for `CC1(C)C(=O)N(Cl)C(=O)N1Cl`, the outcome was inactive.
Still for that read-out and setting: the value for `CCCCCCOC(=O)CC(CC(=O)OCCCCCC)(OC(=O)CCC)C(=O)OCCCCCC` was “inactive”.
Take `CCCCCCCC1CCC(=O)O1` (centres undefined): the concentration at half-maximal activity (AC50) was 25.9 µM (active).
Regarding `c1ccc2ncccc2c1`, the result was inactive.
Still for that read-out and setting: the value for `CCOC(N)=O` was “inactive”; that for `CCCCCCCCCCCCCCCCOS(=O)(=O)O` was “inactive”; that for `OCCOCCOCCO` was “inactive”.
For `OC(CCl)CCl`, the call was inactive.

A short description of a further assay: Tanguay_ZF_120hpf_AXIS_legacy: (Legacy) Oregon State University Tanguay Lab 120 Hour Post-fertilization zebrafish Assay for Body Axis Malformation (AID 2283635).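 For AC50: potency for an increased fraction of larvae scored with body axis malformation.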 The gist of the method: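 Dechorionated wild-type Tropical 5D zebrafish embryos, one per well, statically exposed from 6 hpf to 120 hpf at 28C in 0.64% DMSO final. Body axis malformation scored present/absent by brightfield microscopy at 120 hpf; dead embryos excluded.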
For the compound `CCCCN1C(=O)[C@@H]([C@H](O)C2CCCCC2)NC(=O)C12CCN(Cc1ccc(Oc3ccc(C(=O)O)cc3)cc1)CC2`, the compound was called inactive.
On to `OCC(CO)(CO)CO`, for which the result was inactive.
For the compound `c1ccc(C(O[C@@H]2CCCN(CCc3ccc4c(c3)OCO4)C2)c2ccccc2)cc1`, the AC50 is 34.7 µM (active).
In the case of `Cn1c(=O)c2[nH]cnc2n(C)c1=O`, the compound was called inactive.
`O=C(O)c1cccc(C[C@@H]2COc3ccc(OCc4nc5cc(F)ccc5s4)cc3[C@@H]2O)c1`: the concentration at half-maximal activity (AC50) was 5.78 µM (active).
Take `CCCCCCCC/C=C\CCCCCCCC(=O)OC[C@@H](O)[C@H]1OC[C@H](O)[C@H]1O`: the call was inactive.
On the same count and under the same terms, the value for `O=S1(=O)CCCO1` was “inactive”; that for `C[C@]12C=CC(=O)C=C1CC[C@H]1[C@@H]3C[C@@H](O)[C@](O)(C(=O)CO)[C@@]3(C)C[C@H](O)[C@@]12F` was “inactive”.
Still for that read-out and setting: the value for `CCCCC(CC)C(=O)OCCOCCOCCOC(=O)C(CC)CCCC` (centres undefined) was “inactive”.
The same measure, in the same setting: for `C=CN1CCCC1=O` the value was “inactive”.
Turning to `CC(=O)c1ccccc1`, the outcome was inactive.
For the compound `OC(Cn1cncn1)(Cn1cncn1)c1ccc(F)cc1F`, the compound was classed as inactive.
Same read-out and setting: the value for `CCCCOC(=O)c1ccccc1` was “inactive”; that for `c1ccc2cc3ccccc3cc2c1` was “inactive”.
The same measure, in the same setting: the value for `CCCCCCCCN(C)C` was “inactive”; that for `CCn1nc(C)c2c1C(=O)NCC(c1ccc(O)cc1)=N2` was “inactive”.
Take `CCc1cccc(CC)c1N`: the compound was classed as inactive.
With `CCN(CC)C(=S)SSC(=S)N(CC)CC`, the half-maximal activity concentration (AC50) was 0.36 µM (active).
With `CCCCCCCCCCCCCCO`, the call was inactive.
The same measure, in the same setting: for `CCCc1ccccc1` the value was “inactive”.
The same measure, in the same setting: for `O=C(O)c1ccc2c(c1)nc(C(=O)NC1CCN(C3CC3)CC1)n2Cc1cc(-c2ccc(Cl)s2)on1` the value was “inactive”; for `NNC(=O)c1ccncc1`, “inactive”; for `C=CCc1cc(S(=O)(=O)c2ccc(O)c(CC=C)c2)ccc1O`, “inactive”.
On the same count and under the same terms, for `CCCCCCCCCC` the value was “inactive”.
As to `NC(=O)NN=Cc1ccc([N+](=O)[O-])o1`, the result was inactive.
Take `CC1(C)C(=O)N(Cl)C(=O)N1Cl`: the outcome was inactive.
Regarding `CCCCCCOC(=O)CC(CC(=O)OCCCCCC)(OC(=O)CCC)C(=O)OCCCCCC`, the call was inactive.
The same measure, in the same setting: the value for `CCCCCCCC1CCC(=O)O1` (centres undefined) was “inactive”.
Regarding `c1ccc2ncccc2c1`, the result was inactive.
Turning to `CCOC(N)=O`, the compound was called inactive.
Take `CCCCCCCCCCCCCCCCOS(=O)(=O)O`: the compound was classed as inactive.
Same read-out and setting: the value for `OCCOCCOCCO` was “inactive”.
As for `OC(CCl)CCl`, the call was inactive.

The nature of a further assay: Tanguay_ZF_120hpf_EYE_legacy: (Legacy) Oregon State University Tanguay Lab 120 Hour Post-fertilization zebrafish Assay for Eye Malformation (AID 2283636).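 Note: binary presence or absence of eye malformation scored by brightfield in 120 hpf larvae.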 The gist of the method: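 Dechorionated wild-type Tropical 5D zebrafish embryos were exposed statically from 6 hpf, one per well, to 120 hpf at 28C in sealed, foil-covered plates with 0.64% DMSO. Eye malformation was scored present/absent by brightfield microscopy against DMSO controls.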
For the compound `OCC(CO)(CO)CO`, the call was inactive.
`c1ccc(C(O[C@@H]2CCCN(CCc3ccc4c(c3)OCO4)C2)c2ccccc2)cc1`: the half-maximal activity concentration (AC50) was 36.5 µM (active).
On to `Cn1c(=O)c2[nH]cnc2n(C)c1=O`, for which the result was inactive.
Regarding `CC(C)c1nnc2ccc(-c3ocnc3-c3cc(F)ccc3F)cn12`, the compound was classed as inactive.
The same measure, in the same setting: the value for `O=C(O)c1cccc(C[C@@H]2COc3ccc(OCc4nc5cc(F)ccc5s4)cc3[C@@H]2O)c1` was “inactive”; that for `CCCCCCCC/C=C\CCCCCCCC(=O)OC[C@@H](O)[C@H]1OC[C@H](O)[C@H]1O` was “inactive”; that for `O=S1(=O)CCCO1` was “inactive”.
Regarding `C[C@]12C=CC(=O)C=C1CC[C@H]1[C@@H]3C[C@@H](O)[C@](O)(C(=O)CO)[C@@]3(C)C[C@H](O)[C@@]12F`, the call was inactive.
Same read-out and setting: the value for `CCCCC(CC)C(=O)OCCOCCOCCOC(=O)C(CC)CCCC` (centres undefined) was “inactive”.
For the compound `C=CN1CCCC1=O`, the outcome was inactive.
Consider `CC(=O)c1ccccc1`, for which the compound was classed as inactive.
Still for that read-out and setting: the value for `CCCCOC(=O)c1ccccc1` was “inactive”; that for `c1ccc2cc3ccccc3cc2c1` was “inactive”; that for `CCn1nc(C)c2c1C(=O)NCC(c1ccc(O)cc1)=N2` was “inactive”.
In the case of `CCN(CC)C(=S)SSC(=S)N(CC)CC`, the concentration at half-maximal activity (AC50) was 1.4 µM (active).
Consider `CCCCCCCCCCCCCCO`, for which the call was inactive.
Turning to `CCCc1ccccc1`, the outcome was inactive.
The same measure, in the same setting: for `CCc1ccc(O)c(C(C)(C)C)c1` the value was “inactive”; for `NNC(=O)c1ccncc1`, “inactive”.
Consider `C=CCc1cc(S(=O)(=O)c2ccc(O)c(CC=C)c2)ccc1O`, for which the call was inactive.
For the compound `CCCCCCCCCC`, the result was inactive.
As to `CCCCCCOC(=O)CC(CC(=O)OCCCCCC)(OC(=O)CCC)C(=O)OCCCCCC`, the call was inactive.
Still for that read-out and setting: the value for `CCCCCCCC1CCC(=O)O1` (centres undefined) was “inactive”; that for `c1ccc2ncccc2c1` was “inactive”.
As for `CCOC(N)=O`, the compound was classed as inactive.
Still for that read-out and setting: the value for `Cn1cc[nH]c1=S` was “inactive”.
Regarding `CCCCCCCCCCCCCCCCOS(=O)(=O)O`, the outcome was inactive.
For `OCCOCCOCCO`, the compound was classed as inactive.
Turning to `OC(CCl)CCl`, the result was inactive.
Consider `O=C1CN(N=Cc2ccc([N+](=O)[O-])o2)C(=O)N1`, for which the result was inactive.
